# PubChem BioAssay (NCATS)
# Inconclusive results are not listed. The source made the active and inactive calls. Unless noted, calls follow the shape of the dose curve; as a rule, active = well fitted curve in the direction sought with a large enough effect; inconclusive = small, poorly fitted or top-dose-only effect, or another doubt; inactive = no such curve, though single readings can be large; an effect the other way counts as inactive or inconclusive.
# How the values were obtained:
# [1] = target: Estrogen receptor (Homo sapiens) (UniProt P03372); test: qHTS assay for small molecule antagonists of estrogen receptor alpha signaling (AID 588513; active = well fitted curve in the direction sought with a large enough effect in the signal ratio, with a control signal flat, not every such curve was filed as active; the % refers to the signal ratio; also: % is scaled to controls: 0 for no effect and ±100 for the full control effect)
# Summary of the method: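 ER-alpha-UAS-bla GripTite HEK 293 cells in medium with 2% charcoal/dextran-treated FBS were preincubated 4 h at 37 C, dosed with compound (1:2 titration), stimulated with 0.5nM 17-beta-estradiol for 18 h, then read by CCF4 beta-lactamase fluorescence.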
# [2] = target: Estrogen receptor (Homo sapiens) (UniProt P03372); test: qHTS assay for small molecule agonists of estrogen receptor alpha signaling (AID 588514; calls by dose curve;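 also: 0% = vehicle only and 100% = reference agonist; nearly all actives have a fitted effect of over 70% in size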)
# Summary of the method: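 Reporter-gene assay. […] controls beta-lactamase in HEK 293 GripTite cells; after 18 hrs with compound, CCF4 substrate is added for 2 hrs and fluorescence is read.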
# [3] = qHTS assay for small molecule antagonists of peroxisome proliferator-activated receptor delta signaling (AID 588535); settings: HEK293T PPARd-UAS-bla, beta-lactamase FRET ratio, 18 h; 460 nm channel;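 also: cells co-treated with a PPAR-delta agonist as stimulator during compound exposure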
# Summary of the method: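 Cell-based beta-lactamase assay in antagonist mode: 4000 HEK293T PPAR-delta-UAS-bla cells per well, 5 hr preincubation then 18 hr compound incubation at 37 C. IC50 obtained by Hill equation fitting.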
# [4] = target: Peroxisome proliferator-activated receptor gamma (Homo sapiens) (UniProt P37231); test: qHTS assay for small molecule agonists of peroxisome proliferator-activated receptor gamma signaling (AID 588536; active = well fitted curve in the direction sought with a large enough effect in the signal ratio, with a control signal flat, not every such curve was filed as active; the % refers to the signal ratio;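 also: 0% = DMSO basal wells and 100% = rosiglitazone at 2 µM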)
# Summary of the method: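 HEK293 UAS-bla reporter line, 1% charcoal/dextran FBS; titration, 16 h, 37 C; CCF4 loading 2 h RT; fluorescence 460/530 nm. Normalized to rosiglitazone 2 uM = 100%, DMSO = 0%.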
# [5] = target: Vitamin D3 receptor (Homo sapiens) (UniProt P11473); test: qHTS assay for small molecule agonists of vitamin D receptor signaling (AID 588543; calls by dose curve;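 also: 0% = DMSO basal and 100% = reference agonist control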)
# Summary of the method: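 GeneBLAzer VDR-UAS-bla HEK293T cells in 2% charcoal-stripped FBS medium were dosed with compound titrations for 16 h at 37 °C; CCF4 β-lactamase readout (405 nm ex, 460/530 nm em). EC50 and efficacy from Hill fits, normalized to 50 nM calcitriol (100%) and DMSO (0%).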
# [6] = qHTS assay for small molecule agonists of retinoid X receptor alpha signaling (AID 588544; calls by dose curve;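 as to activation: 0% = DMSO basal wells and 100% = reference agonist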); settings: HEK293T RXRa-UAS-bla, beta-lactamase reporter, 18 h; 530 nm emission
# [7] = target: Retinoic acid receptor RXR-alpha (Homo sapiens) (UniProt P19793); test: as above
# [8] = target: Thyroid hormone receptor beta (Homo sapiens) (UniProt P10828); test: qHTS assay for small molecule agonists of thyroid hormone receptor beta signaling (AID 588545; calls by dose curve;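 also: 0% = DMSO only and 100% = 10 nM T3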)
# Summary of the method: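 Beta-lactamase reporter activity under TR response element control is measured in HEK 293 cells after 18 hrs compound exposure. Signal is ratiometric CCF4 fluorescence, 460/530 nm.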
# [9] = qHTS assay for small molecule antagonists of retinoid X receptor alpha signaling (AID 588546; active = well fitted inhibition curve with a large enough effect in the signal ratio, with a control signal flat, not every such curve was filed as active; the % refers to the signal ratio;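 also: cells stimulated with 9-cis-retinoic acid as agonist; % is scaled to controls: 0 for no effect and ±100 for the full control effect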); settings: HEK293T RXRa-UAS-bla, beta-lactamase ratio, antagonist mode; measured here: W530 green channel, cytotoxicity proxy
# Summary of the method: (§1)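 Beta-lactamase reporter inhibition, read as CCF4 fluorescence ratio (ex 405, em 460/530 nm) after 2 h at RT. HEK293T UAS-bla cells, 2500/well, were stimulated with 9-cis-RA at 500 or 100 nM final alongside test compound for 18 h at 37 C.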
# [10] = qHTS assay for environmental chemicals that activate the Aryl hydrocarbon Receptor (AhR) signaling pathway (AID 651777); settings: 1A2-DRE human hepatoma cells, luciferase, 24 h; activation: stronger effect = higher value; also: % of control where 0% means no effect; nearly all actives have a fitted effect of over 15% in size
# Summary of the method: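 Reporter gene assay: hepatoma cells with DRE/CYP1A2-luciferase, 24 hr compound incubation at 37 C, 5% CO2, luminescence after One-Glo (30 min, RT).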
# [11] = target: Peroxisome proliferator-activated receptor alpha (Homo sapiens) (UniProt Q07869); test: qHTS assay for small molecule agonists of the peroxisome proliferator-activated receptor alpha (PPARalpha) signaling pathway (AID 651778); settings: PathHunter PPARalpha complementation, chemiluminescence, 6 h; max response: stronger effect = higher value; also: % of control where 0% means no effect
# Summary of the method: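 Chemiluminescence from complemented enzyme reported PPARalpha activation in cells after 6 hr of compound treatment at 37 C. The detection reagent was incubated for 60 min at room temperature, and compounds were scored as agonists.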
# [12] = qHTS assay for small molecule agonists of the antioxidant response element (ARE) signaling pathway measured by Nrf2-dependant transcriptional activity (AID 720636; active = well fitted curve in the direction sought with a large enough effect in the repeat runs; an effect the other way counts as inactive or inconclusive;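 also: HepG2 cells with an ARE-driven luciferase reporter; % of control where 0% means no effect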)
# Summary of the method: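 Nrf2-dependent transcription is measured in ARE-luc HepG2 cells: compound is applied for 16 hr at 37 C after a 6 hr attachment period, and luciferase activity is quantified by luminescence using ONE-Glo.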
# [13] = qHTS assay for small molecule agonists of the antioxidant response element (ARE) signaling pathway measured by Nrf2-dependant transcriptional activity - cell viability counter screen (AID 720653; active = well fitted curve in the direction sought with a large enough effect in the repeat runs; an effect the other way counts as inactive or inconclusive; also: % is scaled to controls: 0 for no effect and ±100 for the full control effect); settings: ARE-bla HepG2 viability, CellTiter-Glo ATP luminescence, 16 h; max response: stronger effect = lower value
# Summary of the method: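 Cytotoxicity counter screen: intracellular ATP quantified by CellTiter-Glo luminescence in the same ARE-bla HepG2 plates, after 16 h compound exposure and a 2 h beta-lactamase substrate step.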
# [14] = qHTS assay for cell viability of HEK293 cells (AID 743288); settings: ATP luminescence (CellTiter-Glo), 18 h; max response: stronger effect = lower value; also: % is scaled to controls: 0 for no effect and ±100 for the full control effect; nearly all actives have a fitted effect of over 50% in size
# Summary of the method: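 Parental HEK293 cells were seeded at 2,000 cells/well, rested at least 5 h at 37 C, then exposed to compounds in DMSO for 18 h at 37 C. Viability was read as ATP-dependent luciferase luminescence after 30 min at room temperature.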
# [15] = qHTS assay for cell viability of the p53RE-bla HCT-116 cell line (AID 743292); also: % is scaled to controls: 0 for no effect and ±100 for the full control effect; nearly all actives have a fitted effect of over 55% in size
# Summary of the method: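 ATP-based luminescence, 16 h compound exposure at 37 C, p53RE-bla HCT-116 cells at 4,000/well.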
# [16] = target: Retinoic acid receptor RXR-alpha (Homo sapiens) (UniProt P19793); test: qHTS assay for small molecule antagonists of retinoid X receptor alpha signaling (AID 588546); settings: HEK293T RXRa-UAS-bla, beta-lactamase ratio, antagonist mode;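 also: cells stimulated with 9-cis-retinoic acid as agonist; % is scaled to controls: 0 for no effect and ±100 for the full control effect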
# Summary of the method: as §1
# [17] = target: Thyroid hormone receptor beta (Homo sapiens) (UniProt P10828); test: qHTS assay for small molecule antagonists of thyroid hormone receptor beta signaling (AID 588547; active = well fitted inhibition curve with a large enough effect in the signal ratio, with a control signal flat, not every such curve was filed as active; the % refers to the signal ratio); settings: TR-UAS-bla HEK293, beta-lactamase ratio, antagonist mode, 18 h
# Summary of the method: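 Inhibition of T3-driven (0.4nM final) beta-lactamase reporter activity was measured over 0.59 nM to 92 uM compound after 18 h at 37 C. The cells were GripTite HEK293 TR-UAS-bla in charcoal/dextran-stripped serum, with CCF4 ratio read-out and IC50 from Hill fits.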
# [18] = qHTS assay for small molecule activators of the nuclear factor-kappa B (NF-kB) signaling pathway (AID 651749; active = well fitted activation curve with a large enough effect in the signal ratio; the % refers to the signal ratio; also: series mostly up to about 77 µM; % of control where 0% means no effect); settings: NF-kB-bla ME-180 cells, beta-lactamase FRET ratio, 16 h; activation: stronger effect = higher value
# Summary of the method: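 Stably transfected ME-180 line; NF-kB response element upstream of beta-lactamase. Treatment: compound or DMSO, 16 hr. Detection: fluorescent FRET substrate.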
# [19] = target: Nuclear receptor subfamily 1 group I member 2 (Rattus norvegicus) (UniProt Q9R1A7); test: qHTS assay for small molecule activators of the rat pregnane X receptor (rPXR) signaling pathway (AID 651751; call rule not given here; also: 0% is about no effect); settings: rPXR reporter cells, luciferase (One-Glo), 24 h
# [20] = qHTS assay for small molecule activators of the human pregnane X receptor (PXR) signaling pathway (AID 720659; call rule not given here; also: 0% is about no effect)
# Sequence of Vitamin D3 receptor (Homo sapiens) (P11473 whole entry, looked up): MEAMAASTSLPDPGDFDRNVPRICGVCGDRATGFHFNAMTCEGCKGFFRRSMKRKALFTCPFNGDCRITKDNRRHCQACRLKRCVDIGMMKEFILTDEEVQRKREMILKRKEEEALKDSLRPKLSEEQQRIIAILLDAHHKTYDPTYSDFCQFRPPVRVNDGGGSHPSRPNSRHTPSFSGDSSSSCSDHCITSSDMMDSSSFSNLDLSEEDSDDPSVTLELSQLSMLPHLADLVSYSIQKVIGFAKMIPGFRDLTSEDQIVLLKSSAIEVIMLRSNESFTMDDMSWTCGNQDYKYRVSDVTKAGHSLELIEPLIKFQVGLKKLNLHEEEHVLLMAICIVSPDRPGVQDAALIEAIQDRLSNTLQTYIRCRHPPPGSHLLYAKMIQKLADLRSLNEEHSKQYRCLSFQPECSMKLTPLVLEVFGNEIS
# Sequence of Peroxisome proliferator-activated receptor gamma (Homo sapiens) (P37231 whole entry, looked up): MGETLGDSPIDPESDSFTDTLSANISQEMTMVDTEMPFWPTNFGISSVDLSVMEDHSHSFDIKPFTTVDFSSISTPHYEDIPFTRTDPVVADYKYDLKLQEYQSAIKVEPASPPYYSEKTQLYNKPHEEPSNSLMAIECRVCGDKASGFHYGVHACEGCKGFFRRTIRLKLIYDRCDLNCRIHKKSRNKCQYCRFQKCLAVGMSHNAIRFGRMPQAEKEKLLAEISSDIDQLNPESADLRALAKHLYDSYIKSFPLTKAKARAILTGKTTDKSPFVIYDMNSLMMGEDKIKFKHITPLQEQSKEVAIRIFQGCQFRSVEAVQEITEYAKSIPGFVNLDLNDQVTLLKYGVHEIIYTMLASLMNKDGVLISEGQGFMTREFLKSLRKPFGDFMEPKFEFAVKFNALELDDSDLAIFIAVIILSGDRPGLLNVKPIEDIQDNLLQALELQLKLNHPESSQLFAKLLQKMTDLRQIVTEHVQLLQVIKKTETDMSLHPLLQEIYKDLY
# Sequence of Peroxisome proliferator-activated receptor alpha (Homo sapiens) (Q07869 whole entry, looked up): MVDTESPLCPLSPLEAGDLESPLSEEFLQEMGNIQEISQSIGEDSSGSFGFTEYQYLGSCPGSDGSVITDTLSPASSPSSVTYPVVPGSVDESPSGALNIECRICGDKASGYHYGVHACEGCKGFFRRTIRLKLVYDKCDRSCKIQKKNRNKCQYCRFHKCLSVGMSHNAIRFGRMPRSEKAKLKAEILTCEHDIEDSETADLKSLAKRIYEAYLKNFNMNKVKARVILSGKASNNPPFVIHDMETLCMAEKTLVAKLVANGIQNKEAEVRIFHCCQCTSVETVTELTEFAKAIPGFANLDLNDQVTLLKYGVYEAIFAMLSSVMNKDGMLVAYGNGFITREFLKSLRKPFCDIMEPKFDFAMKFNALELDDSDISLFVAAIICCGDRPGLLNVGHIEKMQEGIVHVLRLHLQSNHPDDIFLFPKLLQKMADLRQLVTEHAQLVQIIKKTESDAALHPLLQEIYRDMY
# Sequence of Estrogen receptor (Homo sapiens) (P03372 whole entry, looked up): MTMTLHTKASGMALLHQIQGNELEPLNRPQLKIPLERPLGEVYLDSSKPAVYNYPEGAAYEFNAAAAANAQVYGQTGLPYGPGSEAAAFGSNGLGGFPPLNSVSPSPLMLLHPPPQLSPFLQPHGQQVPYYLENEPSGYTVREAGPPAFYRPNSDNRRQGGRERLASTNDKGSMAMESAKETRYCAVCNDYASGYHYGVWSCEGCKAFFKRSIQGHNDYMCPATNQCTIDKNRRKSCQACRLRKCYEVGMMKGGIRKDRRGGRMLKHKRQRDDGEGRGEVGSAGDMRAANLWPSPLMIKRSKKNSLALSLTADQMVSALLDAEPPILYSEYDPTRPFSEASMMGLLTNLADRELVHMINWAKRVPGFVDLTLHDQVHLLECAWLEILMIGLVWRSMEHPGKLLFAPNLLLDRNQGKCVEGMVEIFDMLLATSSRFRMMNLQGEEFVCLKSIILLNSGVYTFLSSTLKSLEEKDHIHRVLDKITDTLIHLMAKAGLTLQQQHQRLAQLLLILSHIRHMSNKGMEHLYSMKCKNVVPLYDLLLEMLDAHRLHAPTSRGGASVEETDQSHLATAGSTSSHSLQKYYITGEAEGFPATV
# Sequence of Nuclear receptor subfamily 1 group I member 2 (Rattus norvegicus) (Q9R1A7 whole entry, looked up): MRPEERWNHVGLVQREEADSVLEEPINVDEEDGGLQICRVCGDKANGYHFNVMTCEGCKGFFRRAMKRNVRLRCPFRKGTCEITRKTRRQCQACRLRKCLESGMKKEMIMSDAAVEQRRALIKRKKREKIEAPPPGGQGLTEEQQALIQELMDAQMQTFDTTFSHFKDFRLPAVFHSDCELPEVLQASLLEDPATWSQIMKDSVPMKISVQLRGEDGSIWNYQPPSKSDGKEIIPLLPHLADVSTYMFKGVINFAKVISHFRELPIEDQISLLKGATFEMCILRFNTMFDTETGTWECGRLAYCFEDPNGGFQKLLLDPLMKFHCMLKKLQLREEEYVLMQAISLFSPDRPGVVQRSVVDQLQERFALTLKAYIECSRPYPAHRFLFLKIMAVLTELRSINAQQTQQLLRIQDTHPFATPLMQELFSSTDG
# Sequence of Retinoic acid receptor RXR-alpha (Homo sapiens) (P19793 whole entry, looked up): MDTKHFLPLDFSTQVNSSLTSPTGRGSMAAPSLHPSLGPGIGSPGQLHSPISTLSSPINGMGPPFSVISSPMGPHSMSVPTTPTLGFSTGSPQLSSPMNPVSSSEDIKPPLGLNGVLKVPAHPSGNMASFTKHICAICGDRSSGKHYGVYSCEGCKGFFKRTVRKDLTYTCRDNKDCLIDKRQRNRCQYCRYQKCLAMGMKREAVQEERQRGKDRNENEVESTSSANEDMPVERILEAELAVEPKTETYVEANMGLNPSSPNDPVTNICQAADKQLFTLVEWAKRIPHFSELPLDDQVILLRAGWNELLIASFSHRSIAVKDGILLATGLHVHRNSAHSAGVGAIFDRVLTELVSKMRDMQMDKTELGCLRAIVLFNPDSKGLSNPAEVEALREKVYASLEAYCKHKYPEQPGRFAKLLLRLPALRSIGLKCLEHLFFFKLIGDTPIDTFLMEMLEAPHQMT
# Sequence of Thyroid hormone receptor beta (Homo sapiens) (P10828 whole entry, looked up): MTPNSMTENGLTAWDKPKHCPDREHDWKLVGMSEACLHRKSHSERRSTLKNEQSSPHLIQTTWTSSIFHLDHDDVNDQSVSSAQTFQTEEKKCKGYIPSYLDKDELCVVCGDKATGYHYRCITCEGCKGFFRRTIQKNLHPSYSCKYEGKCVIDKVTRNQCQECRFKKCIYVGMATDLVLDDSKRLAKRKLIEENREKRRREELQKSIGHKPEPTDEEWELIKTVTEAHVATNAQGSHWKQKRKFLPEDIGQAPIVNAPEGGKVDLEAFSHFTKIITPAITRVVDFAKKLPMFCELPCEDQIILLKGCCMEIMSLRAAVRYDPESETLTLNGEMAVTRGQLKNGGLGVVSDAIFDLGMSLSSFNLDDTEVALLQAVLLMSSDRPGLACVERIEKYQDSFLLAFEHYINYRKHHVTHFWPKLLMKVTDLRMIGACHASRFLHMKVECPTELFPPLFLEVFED
SMILES,Potency [1],Potency [2],max response [3],outcome [4],outcome [5],max response [6],Potency [7],Potency [8],max response [9],activation [10],max response [11],Potency [12],max response [13],max response [14],Potency [15],max response [16],activity change % (negative = inhibition) [17],activation [18],max response [19],outcome [20]
CC(C)(C)C(O)/C(=C\c1ccc(Cl)cc1)n1cncn1 (stereo not drawn),inactive,inactive,-55.9%,inactive,inactive,16.3%,inactive,inactive,-0.493%,3.57% (inactive),6.34% (inactive),inactive,-4.78% (inactive),-13.5% (inactive),inactive,,,,,
Cc1ccc(C(=O)c2ccccc2)cc1,inactive,inactive,-13.1%,inactive,,0.662%,inactive,inactive,9.26%,-0.234% (inactive),-3.56% (inactive),,-0.957% (inactive),-2.28% (inactive),inactive,-15.9% (inactive),-19.1% (inactive),0.979% (inactive),3.11% (inactive),
CC(Cl)(Cl)C(=O)OCCOc1cc(Cl)c(Cl)cc1Cl,inactive,inactive,-5.22%,inactive,inactive,-6.02%,inactive,inactive,-16.7%,1.95% (inactive),6.22% (inactive),,2.91% (inactive),-9.39% (inactive),inactive,0.808% (inactive),,,-0.3% (inactive),
CS/C(=N\O)C(=O)N(C)C,inactive,inactive,31.5%,inactive,inactive,6.39%,inactive,,0.656%,-0.34% (inactive),,inactive,-5.16% (inactive),-6.73% (inactive),inactive,-15.6% (inactive),-12.9% (inactive),-2.88% (inactive),-0.0731% (inactive),inactive
O=C1CCCC/C=C/CCCCCCCCCO1,inactive,inactive,-0.124%,inactive,,-14.2%,inactive,inactive,-16.9%,-0.496% (inactive),11.1% (inactive),inactive,0.0367% (inactive),4.39% (inactive),inactive,5.91% (inactive),-13.1% (inactive),-0.561% (inactive),-0.578% (inactive),inactive
CCCCCCCCCCCCCCC(=O)OC,inactive,inactive,-7.18%,inactive,inactive,2.13%,inactive,inactive,-9.41%,-1.03% (inactive),-0.882% (inactive),,-2.69% (inactive),-7.2% (inactive),inactive,8.47% (inactive),,0.418% (inactive),-2.84% (inactive),inactive
